Assay results reported in PubChem BioAssay (NCI).
This is part of a sample that, as a whole, favours compounds with a hit. Of some 83,000 tested, about 20% had one in any assay.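 Negative percent growth values reflect cell death: -40 means 40% of the cells present at the start died, and -100 means all died.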 A number with no mark means an inactive call. The source made the active and inactive calls. The calls were made as follows: active = growth percent below 10; inactive = the rest.

What was measured:
Assay in all cases: NCI-60 one-dose screen, 48 h (100 = growth as untreated, 0 = no growth, -100 = all killed)
Settings in all cases: 10 µM unless noted
[1] = test system: NCI-H23 lung
[2] = test system: NCI-H226 lung
[3] = test system: NCI-H322M lung
[4] = test system: HOP-62 NSCLC
[5] = test system: NCI-H460 lung
[6] = test system: HOP-92 NSCLC
[7] = test system: NCI-H522 lung
[8] = test system: A549/ATCC NSCLC
[9] = test system: 786-0 renal
[10] = test system: COLO 205 colon
[11] = test system: DU-145 prostate
[12] = test system: K-562 leukemia
[13] = test system: MALME-3M melanoma
[14] = test system: MDA-MB-231 breast
[15] = test system: RXF 393 renal
[16] = test system: SF-268 CNS
[17] = test system: SF-295 CNS
[18] = test system: SF-539 CNS
[19] = test system: UACC-257 melanoma
[20] = test system: M14 melanoma

Row | Compound | growth [1] | growth [2] | growth [3] | growth [4] | growth [5] | growth [6] | growth [7] | growth [8] | growth [9] | growth [10] | growth [11] | growth [12] | growth [13] | growth [14] | growth [15] | growth [16] | growth [17] | growth [18] | growth [19] | growth [20]
1 | CC(C)(C)n1cc(-c2ccnc(NCCNS(=O)(=O)c3ccc(C(F)(F)F)cc3)c2)c(-c2cccc(O)c2)n1 | 55.8% | 67.2% | 74.9% | 71.5% | 21.2% | 35.4% | 49% | 41.1% | 33.9% | -33.8% (active) | 75.7% | 7.42% (active) | 42.3% | 46% | 37% | 56.6% | 44.3% | 54% | 47.2% | 44.7%
2 | Cn1c(=O)cc(NC(=O)CN2CCN(c3cc4c(cc3F)c(=O)c(C(=O)O)cn4C3CC3)CC2)[nH]c1=O | 99.9% | 95.5% | 102% | 98.9% | 105% | 99.8% | 91.7% | 98.8% | 102% | 106% | 103% | 100% | 104% | 98.5% | 102% | 92.7% | 101% | 102% | 100% | 96.5%
3 | COc1cccc(CC(C)=C(c2ccc(OCCN3CCCCC3)cc2)c2ccc(OCCN3CCCCC3)cc2)c1 | 58% | 79.8% | 0.584% (active) | 31.1% | -73.3% (active) | -4.48% (active) | -75% (active) | 2.38% (active) | -83.7% (active) | -81.2% (active) | 17.8% | -37.3% (active) | -88.5% (active) | -76.8% (active) | -85.5% (active) | -18.9% (active) | -62% (active) | -96.1% (active) | -69.3% (active) | -64.8% (active)
4 | CCCCCCCCCCCCCCCCCCNC(=O)[C@H]1CSC(c2ccc(OC)cc2O)N1 (stereo not given in full) | 83.3% | 90.4% | 67.5% | 63.9% | 13.4% | 66% | 65.8% | 73.8% | 82.2% | 97.1% | 22.5% | 25.7% | 96.6% | 38.1% | 32.5% | 50.6% | 93% | 66% | 88.3% | 65.3%
5 | CCCCCCCC[C@@H](O)CC(=O)N[C@@H](CC(N)=O)C(=O)N[C@@H](CCC(N)=O)C(=O)N[C@@H](CC(=O)c1cc(C)cc(O)c1C(=O)c1c(O)cccc1O)CC(C)C | 23.5% | 89.1% | 86.8% | 6.71% (active) | 23.4% | -17.8% (active) | -22.5% (active) | 60.1% | 11.6% | 13.5% | 54% | 23.8% | 51.3% | 12.1% | -49.5% (active) | 9.65% (active) | 21% | -5.78% (active) | 14.9% | -12.3% (active)
6 | CC(=O)OC[C@]12CC[C@H]3[C@@H](C[C@H]4O[C@]45CC=CC(=O)[C@]35C)[C@]1(O)CC[C@@]2(O)[C@@](C)(O)C1CC(C)=C(C)C(=O)O1 (stereo not given in full) | -32.9% (active) | -28.5% (active) | -54.2% (active) | -34% (active) | -51.3% (active) | -34.6% (active) | -54.1% (active) | 6.23% (active) | -19.6% (active) | -35.7% (active) | 7.44% (active) | 5.58% (active) | -58.4% (active) | -14.7% (active) | -62.8% (active) | -49.5% (active) | -11.9% (active) | -42.7% (active) | 13.7% | 2.6% (active)
7 | COc1cccc(-c2cc3c(O)cc(C#N)cc3[nH]2)c1 | 92.5% | 101% | 85.4% | 108% | 96.9% | 113% | 80.2% | 94.6% | 90.5% | 115% | 101% | 82.5% | 100% | 73% | 112% | 98.9% | 90.6% | 85.5% | 86.9% | 86.6%
